From PubChem BioAssay AID624487 (NMMLSC, 2012)
Potency and affinity values are given separately.

Molecular target: ATP-binding cassette sub-family B member 6 (Homo sapiens) (UniProt Q9NP58)
Assay: ABCB6 transporter inhibitors, porphyrin accumulation, dose response, flow cytometry, K562-ABCB6 cells, cherry pick 02 (AID 624487)
Conditions: 1 h; series mostly up to 100 µM; response, % of control (lower = inhibition): at the top concentration;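 active = fitted EC50, the dose giving half the maximal drop in porphyrin signal, under 100 µM; inactive = the rest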

ATP-binding cassette sub-family B member 6 (Homo sapiens), sequence (Q9NP58 whole entry, looked up): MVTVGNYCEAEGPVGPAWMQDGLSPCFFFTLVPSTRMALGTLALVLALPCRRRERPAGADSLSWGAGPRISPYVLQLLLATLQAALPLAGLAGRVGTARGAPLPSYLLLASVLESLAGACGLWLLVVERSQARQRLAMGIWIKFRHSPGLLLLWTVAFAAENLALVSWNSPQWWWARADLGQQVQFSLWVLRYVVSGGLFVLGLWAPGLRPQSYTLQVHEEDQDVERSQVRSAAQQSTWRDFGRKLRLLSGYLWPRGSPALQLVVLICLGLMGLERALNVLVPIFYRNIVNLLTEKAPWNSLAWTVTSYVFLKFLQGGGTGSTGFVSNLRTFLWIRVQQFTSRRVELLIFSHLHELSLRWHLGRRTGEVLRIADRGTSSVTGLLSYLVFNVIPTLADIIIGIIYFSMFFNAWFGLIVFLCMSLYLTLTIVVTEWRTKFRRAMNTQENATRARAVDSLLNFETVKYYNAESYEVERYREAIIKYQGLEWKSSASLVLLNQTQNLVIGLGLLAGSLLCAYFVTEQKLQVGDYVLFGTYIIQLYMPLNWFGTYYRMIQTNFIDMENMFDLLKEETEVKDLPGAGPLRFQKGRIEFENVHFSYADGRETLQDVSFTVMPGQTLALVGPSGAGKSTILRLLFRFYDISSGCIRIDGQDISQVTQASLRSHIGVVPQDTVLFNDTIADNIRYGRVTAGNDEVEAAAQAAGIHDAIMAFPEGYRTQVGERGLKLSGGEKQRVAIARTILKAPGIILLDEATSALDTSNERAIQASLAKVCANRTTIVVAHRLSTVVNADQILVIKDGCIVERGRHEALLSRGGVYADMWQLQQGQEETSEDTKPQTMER

response, % of control (lower = inhibition), inactive:
Cc1cccc(CS(=O)(=O)c2ncc(Cl)c(C(=O)Nc3nnc(C(C)C)s3)n2)c1 67.9%, CCCc1nnc(NC(=O)c2nc(S(=O)(=O)Cc3ccc(C)cc3)ncc2Cl)s1 68.2%, Cc1nnc(NC(=O)c2nc(S(=O)(=O)Cc3ccccc3)ncc2Cl)s1 70.9%, CC(C)c1nnc(NC(=O)c2nc(S(=O)(=O)Cc3ccc(F)cc3)ncc2Cl)s1 79.1%, COc1ccc(OC)c(NC(=O)c2nc(S(=O)(=O)Cc3ccccc3)ncc2Cl)c1 180%, CCOC(=O)c1ccc(NC(=O)c2nc(S(=O)(=O)Cc3ccccc3)ncc2Cl)cc1 49%, Cc1nnc(NC(=O)c2nc(S(=O)(=O)Cc3ccccc3C)ncc2Cl)s1 87%, CCc1nnc(NC(=O)c2nc(S(=O)(=O)Cc3cccc(C)c3)ncc2Cl)s1 81.6%, Cc1ccc(CS(=O)(=O)c2ncc(Cl)c(C(=O)Nc3nnc(C)s3)n2)cc1 82.2%, COc1ccc(NC(=O)c2nc(S(=O)(=O)Cc3cccc(C)c3)ncc2Cl)c(OC)c1 188%, Cc1ccc(CS(=O)(=O)c2ncc(Cl)c(C(=O)Nc3ccc(OC(F)F)cc3)n2)cc1 50.5%, CCOc1ccccc1NC(=O)c1nc(S(=O)(=O)Cc2ccccc2)ncc1Cl 56.6%, CCc1nnc(NC(=O)c2nc(S(=O)(=O)Cc3ccccc3)ncc2Cl)s1 86.1%
